Source: PubChem (National Center for Advancing Translational Sciences (NCATS))
Marburg entry inh – inhibitors of Marburg virus binding or cell entry. Marburg virus pseudotyped entry inhibition, cell reporter. Potency, µM (series often up to 37.8 µM), without a hit: at the highest dose activity change, negative = inhibition, most hits filed as inhibitors. 300,000 tested, 1.8% active; calls by dose curve; tested in HEK293 cells; further: potency means the concentration at half of the fitted maximal effect
HCMV inh – human cytomegalovirus inhibition; activity change, negative = inhibition, % at 57.5 µM; 410,000 tested, 4.5% active; HFF cells, HCMV-luciferase reporter, 72 h; stronger effect = lower value; in the data active means activity change below about -60%; inconclusive means no clear call, values can overlap the other calls; inactive means above about -39%
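Two-dose cell screen: HFF monolayers treated with compounds and infected with luciferase-expressing HCMV at 1 PFU/cell, 72 h at 37C, then lysed for luciferase measurement.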
Lassa entry inh – inhibitors of Lassa virus binding or cell entry; 300,000 tested, 1.2% active; Lassa virus pseudotype entry inhibition, cell reporter; Potency, µM (series often up to 37.9 µM), for the others: at the highest dose activity change, negative = inhibition, actives largely listed as inhibitors; calls by dose curve; tested in HEK293 cells; further: potency means the concentration at half of the fitted maximal effect; nearly all actives have a fitted effect of over 50% in size
FMDV inh – blocks foot and mouth disease virus. FMDV antiviral cell-based qHTS. Potency, µM (series often up to 57.9 µM), for the others: at the top dose activity change, negative = inhibition, most hits filed as inhibitors. 410,000 tested, 1.2% active; calls by dose curve; tested in HEK293T cells; further: read-out not given here; potency means the concentration at half of the fitted maximal effect; nearly all actives have a fitted effect of over 45% in size
VACV mCherry inh – vaccinia inhibition (mCherry reporter); AID 720579; 310,000 tested, 0.63% active; Potency, µM (doses to about 36.5 µM), for the others: at the highest dose activity change, negative = inhibition, hits mostly inhibitors; Vaccinia virus mCherry reporter infection, fluorescence; calls by dose curve; tested in A549 cells; further: potency means the concentration at half of the fitted maximal effect; nearly all actives have a fitted effect of over 35% in size
Vaccinia Venus – inhibitors of vaccinia virus (Venus reporter). Vaccinia virus Venus reporter expression, fluorescence. Potency, µM (top dose mostly 36.5 µM), without a hit: at the highest dose activity change, negative = inhibition, most hits filed as inhibitors. 330,000 tested, 0.46% active; calls by dose curve; tested in A549 cells; further: potency means the concentration at half of the fitted maximal effect; nearly all actives have a fitted effect of over 30% in size
Active calls of the source: *; [ ] = remark or other dose. Rows were chosen to be rich in hits. Some 6.5% of all compounds tested hit in one or more screens of this group. On the % scale 0 is the no-effect control and ±100 the full control effect.

What do the screens show for `Cc1ccc(S(=O)(=O)N2CCCCC2)cc1NC(=O)CSc1ncnc2ccccc12`?
Marburg entry inh: inconclusive; HCMV inh: -70.9*; Lassa entry inh: inconclusive; FMDV inh: -16.2%; VACV mCherry inh: 11.2µM*; Vaccinia Venus: inconclusive

Results for COc1ccc(/C=C2/SC(=S)N(CCCC(=O)Nc3ccc(O)cc3)C2=O)cc1OC ?
HCMV inh: -73.1*; FMDV inh: -20.5%

Results for Cc1cc(C)c2sc(N(CCN(C)C)C(=O)c3ccc4ccccc4c3)nc2c1 ?
HCMV inh: active; FMDV inh: -29.9%

How did O=C(C[N+]12CCCc3cccc(c31)CCC2)c1ccc2ccc3cccc4ccc1c2c34 do in these assays?
VACV mCherry inh: -16.5%; Vaccinia Venus: -6.5%

Results for CCOC(=O)c1sc2nc(N3CCOCC3)c3c(c2c1N)CCN(Cc1ccccc1)C3 ?
Marburg entry inh: inconclusive; HCMV inh: -30.9; Lassa entry inh: 16.4µM*; FMDV inh: -12.6%; VACV mCherry inh: inconclusive; Vaccinia Venus: inconclusive

What do the screens show for `O=C(CN1c2ccccc2Sc2ccccc21)N/N=C/c1ccc([N+](=O)[O-])cc1`?
Marburg entry inh: 8.91µM*; HCMV inh: 47.5; Lassa entry inh: inconclusive; FMDV inh: -18.8%; VACV mCherry inh: -25.2%; Vaccinia Venus: inconclusive

Results for CCOC(=O)CSc1nc2sc3c(c2c(=O)n1Cc1ccccc1)CCC(C(C)(C)C)C3 (configuration not stated) ?
HCMV inh: 6.0; Lassa entry inh: 4.6%[46.1 µM]; FMDV inh: -16.6%; VACV mCherry inh: -6.0%; Vaccinia Venus: 9.6%

How did CC(C)(C)C(=O)Cn1c(=N)n(Cc2ccccc2Cl)c2ccccc21 do in these assays?
Marburg entry inh: -3.5%; HCMV inh: 13.4; Lassa entry inh: -12.2%; FMDV inh: inconclusive; VACV mCherry inh: -7.2%; Vaccinia Venus: -23.6%

Results for COc1cc(CN2CCC3(CCC(CNC(=O)c4ccco4)O3)CC2)cc(OC)c1 (configuration not stated) ?
FMDV inh: -8.6%; VACV mCherry inh: -14.2%; Vaccinia Venus: -13.9%

How did CCn1cc(C(=O)NCCc2ccc(OC)c(OC)c2)c(=O)c2cc(S(=O)(=O)N(C)C3CCCCC3)ccc21 do in these assays?
Marburg entry inh: 11.2µM*; HCMV inh: -72.5*; Lassa entry inh: inconclusive; FMDV inh: -11.2%; VACV mCherry inh: inconclusive; Vaccinia Venus: inconclusive

Results for CN(CCc1ccccc1)C(=O)c1ccc(NC(=O)Cc2ccc(NC(=O)C3CCCN(C(=O)C4CCC4)C3)cc2)cc1 (configuration not stated) ?
Marburg entry inh: -6.4%; HCMV inh: -69.9*; FMDV inh: inconclusive; VACV mCherry inh: 10µM*; Vaccinia Venus: inconclusive

Results for Cc1c(CCNC(=O)C(C)(C)C)sc2nc(-c3ccc(F)cc3)nn12 ?
HCMV inh: -91.0*; Lassa entry inh: -24.8%[46.1 µM]; FMDV inh: inconclusive; VACV mCherry inh: -25.8%; Vaccinia Venus: -29.6%

What do the screens show for `Cn1c(=O)c(-c2cc(F)cc(F)c2)nc2cnc(Nc3ccccc3)nc21`?
FMDV inh: -1.3%

Results for Cc1[nH]c2ccccc2c1C(=O)CSc1nc2ncc(Cl)cc2[nH]1 ?
Marburg entry inh: -10.2%; HCMV inh: -62.3*; Lassa entry inh: inconclusive; FMDV inh: -15.1%; VACV mCherry inh: -7.3%; Vaccinia Venus: -18.2%

How did COc1ccc(CCN2CCC(CN3C(=S)NC[C@@H]3Cc3ccccc3)CC2)cc1OC do in these assays?
HCMV inh: -6.1

How did CC(C)(C)C(=O)Nc1ccc(-c2nc3ccccc3c(=O)o2)cc1 do in these assays?
Marburg entry inh: inconclusive; HCMV inh: -64.4*; Lassa entry inh: inconclusive; FMDV inh: 4.47µM*; VACV mCherry inh: -3.4%; Vaccinia Venus: -17.7%

How did O=C(NCc1ccccc1F)c1cccc(NC(=O)N2CCSc3ncccc32)c1 do in these assays?
HCMV inh: active; Lassa entry inh: 0.8%[46.1 µM]; FMDV inh: -26.3%; VACV mCherry inh: -5.6%; Vaccinia Venus: -1.3%

Results for Cc1ccc(NC(=O)COC(=O)c2cccc3c2C(=O)c2ccccc2C3=O)c(C)c1 ?
Marburg entry inh: inconclusive; HCMV inh: -66.9*; Lassa entry inh: -24.9%; FMDV inh: -3.9%; VACV mCherry inh: -13.9%; Vaccinia Venus: -6.5%
